Assay [1] can be described thus: qHTS RealTime-Glo MT Cell Viability Assay in HEK293 cells - 0 hour (AID 1224880). Also: top concentration of the series differs between compounds; nearly all actives have a fitted effect of over 45% in size. The procedure, abridged: (§1)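 Tox21 screen in HEK293 using RealTime-Glo MT chemistry, with cells and reagent co-dispensed. Luminescence proportional to viable cell number was captured at intervals during 40 h compound exposure at 37 C.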
Assay [2] in a line: A CellTox Green Cytotoxicity Assay to monitor cytotoxicity in HEK293 cells - 32 hour (AID 1224881). Also: nearly all actives have a fitted effect of over 40% in size. In outline:
(§2)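 Seeding of HEK293 cells together with cytotoxicity dye preceded a 5 h incubation at 37 C/5% CO2. Test compounds in DMSO were then added and fluorescence monitored across 40 h.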

A short description of assay [3]: A CellTox Green Cytotoxicity Assay to monitor cytotoxicity in HepG2 cells - 0 hour (AID 1224882). Also: nearly all actives have a fitted effect of over 35% in size. The procedure, abridged: (§3)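 Nonlytic assay: viable cells exclude the dye, so fluorescence scales with cell death. HepG2 at 600 cells/well, compounds added after 5 h, signal read across 40 h.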
Assay [4] is described as follows: A CellTox Green Cytotoxicity Assay to monitor cytotoxicity in HepG2 cells - 32 hour (AID 1224883). Also: nearly all actives have a fitted effect of over 50% in size. The procedure, abridged:
as §3

Assay [5] can be described thus: A CellTox Green Cytotoxicity Assay to monitor cytotoxicity in HEK293 cells - 8 hour (AID 1224884). Also: nearly all actives have a fitted effect of over 35% in size. The procedure, abridged:
as §2

The nature of assay [6]: qHTS RealTime-Glo MT Cell Viability Assay in HepG2 cells - 16 hour (AID 1224885). Also: nearly all actives have a fitted effect of over 50% in size. In outline: (§4)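 Tox21 10K library screened in qHTS format on HepG2 cells carrying RealTime-Glo reagents. Compounds were added after a 5 h preincubation, and the luminescent signal from continuous culture was measured repeatedly during 40 h treatment.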
A short description of assay [7]: qHTS RealTime-Glo MT Cell Viability Assay in HEK293 cells - 8 hour (AID 1224887). Also: nearly all actives have a fitted effect of over 50% in size. Also: potency is read from the fitted curve at half-maximal effect. In outline: as §1
Assay [8] can be described thus: A CellTox Green Cytotoxicity Assay to monitor cytotoxicity in HEK293 cells - 16 hour (AID 1224888). Also: nearly all actives have a fitted effect of over 35% in size. In outline: as §2
The nature of assay [9]: qHTS RealTime-Glo MT Cell Viability Assay in HepG2 cells - 0 hour (AID 1224889). Also: nearly all actives have a fitted effect of over 50% in size. The procedure, abridged: as §4
Assay [10] is described as follows: A CellTox Green Cytotoxicity Assay to monitor cytotoxicity in HepG2 cells - 8 hour (AID 1224890). Also: nearly all actives have a fitted effect of over 45% in size. The procedure, abridged:
as §3

Assay [11] can be described thus: qHTS assay to identify small molecule antagonists of the estrogen receptor alpha (ER-alpha) signaling pathway using the BG1 cell line in the presence of 0.1 nM 17-beta-estradiol - cell viability counter screen (AID 1259241). Also: nearly all actives have a fitted effect of over 40% in size. The procedure, abridged: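 Cytotoxicity counter-screen: live-cell protease activity measured by fluorescence (30 min reagent step) in the same wells. Cells were VM7Luc4E2 with endogenous ER-alpha and ERE-driven luciferase, treated 22 hr at 37C alongside 0.1 nM 17beta-estradiol final.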

A short description of assay [12]: qHTS assay to identify small molecule antagonists of the androgen receptor (AR) signaling pathway using the MDA cell line in the presence of 0.5 nM R1881 - cell viability counter screen (AID 1259242). Also: nearly all actives have a fitted effect of over 45% in size. In outline: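 R1881 at 0.5 nM final stimulated MDA-kb2 cells during 16 hr compound treatment at 37C. Cytotoxicity read: CellTiter-Fluor fluorescence after 30 min.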

The target in assay [13] is Estrogen receptor (Homo sapiens) (UniProt P03372). The assay can be described thus: qHTS assay to identify small molecule antagonists of the estrogen receptor alpha (ER-alpha) signaling pathway using the BG1 cell line in the presence of 0.1 nM 17-beta-estradiol (AID 1259244). Also: nearly all actives have a fitted effect of over 50% in size. The procedure, abridged:
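VM7Luc4E2; 4xERE-luciferase; 0.1 nM E2 final; 22 h co-incubation, 37C; ONE-Glo luminescence after 30 min at room temperature.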

The nature of assay [14]: qHTS assay to identify small molecule HDAC inhibitors (AID 1259364).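 Also: wild-type HCT-116 cells with endogenous class I/II HDAC activity; top concentration of the series differs between compounds; nearly all actives have a fitted effect of over 45% in size.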 In outline:
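Relative class I and II HDAC activity is taken from the luminogenic signal in HCT-116 cells, with compound exposure 2 hr and reagent development 30 min at room temperature.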

The nature of assay [15]: qHTS assay to identify small molecule HDAC inhibitors - cell viability counter screen (AID 1259365). The procedure, abridged:
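CellTiter-Glo luminescence (30 min, room temperature) reported viability after a 2 h compound exposure at 37 C. Cells: wild-type HCT-116, 1,500 per well, seeded the night before.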

The nature of assay [16]: qHTS assay to identify small molecule antagonists of the sonic hedgehog signaling (Shh) pathway - cell viability counter screen (AID 1259367). Also: nearly all actives have a fitted effect of over 55% in size. Also: potency is read from the fitted curve at half-maximal effect. In outline: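 Cells: 3T3 Gli1-Luc, 2,000/well, 4 hr pre-incubation. Compounds in DMSO, then conditioned medium. Incubation 24 hr, 37C, 5% CO2. CellTiter-Fluor at 23 hr, 1 hr, fluorescence.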
Assay [17] can be described thus: qHTS assay to identify small molecule agonists of the sonic hedgehog signaling (Shh) pathway - cell viability counter screen (AID 1259366). Also: nearly all actives have a fitted effect of over 50% in size. Also: potency is read from the fitted curve at half-maximal effect. The procedure, abridged: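 Cytotoxicity counter screen: CellTiter-Fluor reagent added after 23 h compound exposure, then 1 h at 37C and fluorescence read. Cells were 3T3 Gli1-Luc, seeded 2,000 per well and dosed 4 h post-plating.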

Assay [18] in a line: qHTS assay to identify small molecule phospholipidosis (PLD) inducers (AID 1259344; active = well fitted curve in the direction sought with a large enough effect; an effect the other way counts as inactive or inconclusive). In outline:
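Phospholipidosis is scored by imaging LipidTOX-stained pits in HepG2 cells exposed to compound for 24 h at 37 C; pit counts and integrated intensities per well and per cell serve as outputs.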

The target of assay [19] is Androgen receptor (Homo sapiens) (UniProt P10275). The assay can be described thus: qHTS assay to identify small molecule antagonists of the androgen receptor (AR) signaling pathway using the MDA cell line in the presence of 0.5 nM R1881 (AID 1259243). The procedure, abridged:
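We exposed MDA-kb2 cells to compounds under 0.5 nM R1881 stimulation for 16 hr at 37C and quantified MMTV-driven luciferase by luminescence.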

A number with no mark means an inactive call. Records with an inconclusive call do not appear. Active and inactive are the calls of the source. Unless noted, calls follow the shape of the dose curve; as a rule, active = well fitted curve in the direction sought with a large enough effect in the repeat runs; inconclusive = weak or mixed curves; inactive = no such curve, though single readings can be large; an effect the other way counts as inactive or inconclusive.

Estrogen receptor (Homo sapiens), sequence (P03372 whole entry, looked up): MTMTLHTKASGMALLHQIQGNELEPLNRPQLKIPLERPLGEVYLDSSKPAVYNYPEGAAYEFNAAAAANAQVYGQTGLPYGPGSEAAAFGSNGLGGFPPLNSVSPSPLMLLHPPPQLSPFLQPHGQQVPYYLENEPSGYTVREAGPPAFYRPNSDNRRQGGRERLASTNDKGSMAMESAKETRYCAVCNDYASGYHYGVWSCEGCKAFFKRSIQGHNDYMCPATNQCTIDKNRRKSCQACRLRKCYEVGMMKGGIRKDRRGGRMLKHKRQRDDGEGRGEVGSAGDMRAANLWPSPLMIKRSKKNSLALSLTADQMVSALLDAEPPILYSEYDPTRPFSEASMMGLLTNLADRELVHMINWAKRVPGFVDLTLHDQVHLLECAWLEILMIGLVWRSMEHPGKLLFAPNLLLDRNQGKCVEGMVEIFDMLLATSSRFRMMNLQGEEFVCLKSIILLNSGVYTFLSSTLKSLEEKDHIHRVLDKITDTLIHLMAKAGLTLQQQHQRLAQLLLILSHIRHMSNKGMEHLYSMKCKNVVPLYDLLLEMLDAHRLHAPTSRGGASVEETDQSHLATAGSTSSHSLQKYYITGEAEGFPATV
Androgen receptor (Homo sapiens), sequence (P10275 whole entry, looked up): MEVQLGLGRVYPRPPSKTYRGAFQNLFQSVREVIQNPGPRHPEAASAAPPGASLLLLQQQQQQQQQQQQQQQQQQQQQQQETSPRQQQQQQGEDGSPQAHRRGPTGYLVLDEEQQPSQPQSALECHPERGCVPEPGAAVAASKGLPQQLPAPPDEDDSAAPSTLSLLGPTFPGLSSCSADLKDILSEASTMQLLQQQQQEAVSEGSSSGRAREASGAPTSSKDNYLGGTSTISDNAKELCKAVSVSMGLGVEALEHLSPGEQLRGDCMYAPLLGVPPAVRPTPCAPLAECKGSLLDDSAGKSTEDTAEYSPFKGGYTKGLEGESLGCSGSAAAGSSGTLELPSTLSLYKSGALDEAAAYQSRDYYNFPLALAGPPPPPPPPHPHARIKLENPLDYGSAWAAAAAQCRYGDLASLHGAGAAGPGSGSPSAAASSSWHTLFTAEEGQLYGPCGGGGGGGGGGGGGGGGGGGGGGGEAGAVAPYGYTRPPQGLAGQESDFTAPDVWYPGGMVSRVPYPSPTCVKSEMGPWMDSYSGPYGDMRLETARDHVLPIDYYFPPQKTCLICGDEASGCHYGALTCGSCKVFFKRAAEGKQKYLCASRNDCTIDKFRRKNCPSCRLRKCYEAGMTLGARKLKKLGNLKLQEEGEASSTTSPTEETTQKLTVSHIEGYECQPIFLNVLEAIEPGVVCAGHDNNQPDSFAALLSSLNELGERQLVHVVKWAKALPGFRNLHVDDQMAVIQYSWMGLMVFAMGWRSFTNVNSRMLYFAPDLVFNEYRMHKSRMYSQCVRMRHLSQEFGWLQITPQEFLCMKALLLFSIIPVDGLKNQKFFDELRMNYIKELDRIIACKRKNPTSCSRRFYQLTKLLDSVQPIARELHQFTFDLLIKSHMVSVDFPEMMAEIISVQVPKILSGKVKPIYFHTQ

For the molecule `O=C(OCCN1CCOCC1)c1cccnc1Nc1cccc(C(F)(F)F)c1`, the Potency result in [1], in assay [2], in [3], in assay [4], in assay [5] and in [7] was “inactive” in each case. Besides, the Potency result in assay [8], in assay [9], in assay [10], in [11], in [12] and in assay [13] was “inactive” throughout. For the same molecule, the Potency result in assay [14] and in assay [16] was “inactive” throughout. For the same molecule, the call in [6] and in assay [15] was inactive.

`O=C(Cl)c1ccc(F)c(Cl)c1`: the Potency entry in [1], in [2], in [3], in assay [4], in assay [5] and in assay [8] was “inactive” in each case. For the same molecule, the Potency entry in assay [9], in [10], in [11], in [12], in assay [13] and in [14] was “inactive” throughout. In addition, in [17], the Potency result is “inactive”. Besides, the result in [6] was inactive.

As to `CCCCOC(=O)C(C)Oc1ccc(Oc2ccc(C(F)(F)F)cn2)cc1` (configuration not stated), the Potency entry in [1], in assay [2], in assay [3], in assay [4], in [5] and in [8] was “inactive” in each case. Besides, the Potency result in assay [9], in [10], in assay [11], in assay [12], in assay [13] and in assay [14] was “inactive” each time. Besides, in [16], the Potency result was “inactive”. In addition, the outcome in [6] and in [15] was inactive.

Regarding `Cc1c(-c2cccnc2)c2ccccc2n1CCCCC(=O)O`, the Potency result in assay [1], in [2], in assay [3], in [4], in assay [5] and in [7] was “inactive” each time. Besides, the Potency entry in [8], in [10], in [11], in assay [12], in [14] and in [16] was “inactive” in each case. Moreover, the molecule was classed as inactive in assay [6].

Consider `Clc1nc2ccccc2nc1Cl`, for which the Potency result in assay [1], in [2], in assay [3], in [4], in assay [5] and in assay [7] was “inactive” each time. Also, the Potency entry in assay [8], in [9], in assay [10], in [11], in assay [13] and in assay [14] was “inactive” each time. Besides, the Potency entry in assay [16] was “inactive”. Moreover, the molecule was called inactive in [6] and in [15].

With `S=c1[nH][nH]c(=S)s1`, the Potency entry in assay [1], in [2], in [3], in assay [4], in [5] and in [7] was “inactive” throughout. Further, the Potency entry in [8], in assay [9], in assay [10], in assay [11], in [12] and in assay [13] was “inactive” each time. Besides, the Potency entry in [14] and in [16] was “inactive” each time. In addition, the result in assay [6] and in assay [15] was inactive.

`CCc1c(C)[nH]c2c1C(=O)C(CN1CCOCC1)CC2` (configuration not stated): the Potency result in assay [1], in assay [2], in [3], in assay [4], in assay [5] and in assay [7] was “inactive” each time. The Potency result in [8], in [9], in assay [10], in [11], in [12] and in [18] was “inactive” each time. Besides, the Potency entry in [14] and in assay [17] was “inactive” each time. Further, the result in assay [6] and in assay [15] was inactive.

Regarding `CCOc1cc(OCC)c(C(C)=O)cc1OCC`, the Potency result in assay [1], in assay [2], in assay [3], in assay [4], in assay [5] and in assay [8] was “inactive” in each case. Also, the Potency entry in assay [9], in assay [10], in assay [12], in assay [13] and in assay [14] was “inactive” each time. The call in assay [6] and in assay [15] was inactive. The Potency in assay [7] was 19.2 µM (active); in assay [19], 26.8 µM (active); in assay [17], 10.7 µM (active); in assay [16], 8.48 µM (active).

These data come from PubChem BioAssay (Tox21).
